Test results as given in PubChem BioAssay (NCATS).
Records with an inconclusive call do not appear. Calls of active or inactive are those of the source. Unless noted, calls follow the shape of the dose curve; as a rule, active = well fitted curve in the direction sought with a large enough effect; inconclusive = small, poorly fitted or top-dose-only effect, or another doubt; inactive = no such curve, though single readings can be large; an effect the other way counts as inactive or inconclusive. Where a SMILES comes first, the peptide text is derived from it. [ ]: non-standard residue; d: D form. Ala(indol-2-yl) = N[C@@H](Cc1cc2ccccc2[nH]1)C(=O)O; Aib = CC(C)(N)C(=O)O

What was measured:
[1] = P-glycoprotein substrates identified in KB-8-5-11 adenocarcinoma cell line, qHTS therapeutic library screen (AID 1346987); also: nearly all actives have a fitted effect of over 65% in size; also: potency is read from the fitted curve at half-maximal effect
Summary of the method: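 Steps: plate 500 KB-8-5-11 cells/well in DMEM + 10% FCS (colchicine removed); pin compounds in dose-response; incubate 72 h, 37 degree C, 5% CO2; add CellTiter-Glo, 5 min; read luminescence.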

[2] = tested on: Zika virus NS2B-NS3 protease (unlinked complex); test: Primary screen GU Rhodamine qHTS for Zika virus inhibitors: Unlinked NS2B-NS3 protease assay (AID 1347159); also: % is scaled to controls: 0 for no effect and ±100 for the full control effect; nearly all actives have a fitted effect of over 60% in size
Summary of the method: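 Noncovalent NS2B hydrophilic domain/NS3 protease complex (25 nM final) in 10 mM Tris-HCl pH 8.0, 0.01% Tween 20, preincubated 15 min with compounds (up to 114 microM), then 1.5 microM Rhodamine110 substrate. Fluorescence change over 15 min fitted to 4-parameter Hill.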

[3] = Primary redox qHTS assay for identification of artifact compounds. (AID 1845223);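 also: 0% = DMSO and 100% = reference compound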
Summary of the method: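 Amplex Red (25 uM) and HRP (250 mU/mL) in HBSS, with compounds for 15 min, then 250 uM DTT for 30 min, room temperature, dark. Fluorescence 525/598 nm read; normalized to DMSO and 10 uM DA3003; Hill fit.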

KB-3-1 = test: Cytotoxic Profiling of Annotated Libraries Using Quantitative High-Throughput Screening (AID 1296008); conditions: Five cell lines viability, CellTiter-Glo ATP luminescence, 48-72 h; max response: stronger effect = lower value; also: nearly all actives have a fitted effect of over 60% in size; also: potency is read from the fitted curve at half-maximal effect; as to max response: % is scaled to controls: 0 for no effect and ±100 for the full control effect
Summary of the method: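 Compounds were pin-transferred onto cells and incubated 48 or 72 hr at 37 degree Celsius, 95% humidity. CellTiter-Glo was added, plates sat 10 min at room temperature, then ATP-coupled luminescence was imaged as the viability read-out.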

CAOV3 = test: Primary qHTS to identify gynecologic anti-cancer compounds using libraries of approved drugs and bioactive compounds (AID 1345084); conditions: Gynecologic cancer cell panel viability, ATPlite luminescence, 48 h; series mostly up to 57.5 µM; also: nearly all actives have a fitted effect of over 55% in size; also: potency is read from the fitted curve at half-maximal effect; as to activity change, negative = cytotoxicity: % is scaled to controls: 0 for no effect and ±100 for the full control effect
Summary of the method: (§1)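 48 h compound exposure at 37 C, 5% CO2; five-point qHTS. ATPlite luminescence readout of cell ATP.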

JEG-3 = test: as above; conditions: Gynecologic cancer cell panel viability, ATPlite luminescence, 48 h; series mostly up to 57.5 µM
Summary of the method: as §1

SKOV3 = test: as above; conditions: Gynecologic cancer cell panel viability, ATPlite luminescence, 48 h; series mostly up to 57.5 µM
Summary of the method: as §1

[4] = target: Calcium and integrin-binding protein 1 (Homo sapiens) (UniProt Q99828); test: Primary qHTS for Identification of Calcium Integrin Binding Protein 1 (CIB1) Competitor (AID 1508620);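 also: GST tagged CIB1 binding a fluorescein labelled alphaIIb integrin peptide tracer; top concentration of the series differs between compounds; % is scaled to controls: 0 for no effect and ±100 for the full control effect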
Summary of the method: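 Fluorescence polarization competition: CIB1-GST (1 uM final) preincubated with compound 15 min at room temperature, then FITC-labeled alphaIIb peptide (100 nM final) added for another 15 min. Polarization read at Ex 480/Em 540.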

HeLa = test: Primary qHTS to identify gynecologic anti-cancer compounds using libraries of approved drugs and bioactive compounds (AID 1345084); conditions: Gynecologic cancer cell panel viability, ATPlite luminescence, 48 h; series mostly up to 57.5 µM; also: nearly all actives have a fitted effect of over 55% in size; also: potency is read from the fitted curve at half-maximal effect; as to activity change, negative = cytotoxicity: % is scaled to controls: 0 for no effect and ±100 for the full control effect
Summary of the method: as §1

HACAT = test: qHTS assay to identify novel small-molecules to repurpose for Merkel cell carcinoma treatment (AID 1296009); conditions: MCC and control cell lines, CellTiter-Glo viability, 72 h; at 44.8 µM (top of the series) unless noted; also: nearly all actives have a fitted effect of over 60% in size
Summary of the method: (§2)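 qHTS format: cells treated with library compounds in DMSO across 8 (NPC) or 11 (MIPE) concentrations. Readout after 72 hr at 37 degree celsius was CellTiter-Glo luminescence.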

[5] = P-glycoprotein substrates identified in KB-3-1 adenocarcinoma cell line, qHTS therapeutic library screen (AID 1346986); also: nearly all actives have a fitted effect of over 60% in size;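 also: potency is read from the fitted curve at half-maximal effect; potency is for cytotoxicity meaning loss of cell viability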
Summary of the method: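 Resistance attributable to P-gp was assessed by comparing AC50 in KB-8-5-11 with parental KB-3-1 and by tariquidar reversal. Cells were exposed 72 h and viability read by CellTiter-Glo.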

[6] = target: Cytochrome P450 2D6 (Homo sapiens) (UniProt P10635); test: Cytochrome P450 family 2 subfamily D member 6 (CYP2D6) small molecule antagonists: luciferase biochemical (cell-free) qHTS assay (AID 1645840; active = well fitted curve in the direction sought with a large enough effect in the repeat runs; an effect the other way counts as inactive or inconclusive; also: nearly all actives have a fitted effect of over 55% in size; also: potency is read from the fitted curve at half-maximal effect)
Summary of the method: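 P450-Glo luminescent screen: recombinant CYP2D6 enzyme–proluciferin substrate mix preincubated with compound 10 min at room temperature, then NADPH regeneration added for 1 h at room temperature. Detection reagent added for 20 min; luciferin light read as relative luminescence units.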

[7] = target: Catechol O-methyltransferase (Homo sapiens) (UniProt P21964); test: Confirmatory Screen for Target Class Profiling of Small Molecule Inhibitors of Methyltransferases (AID 1745852; calls by dose curve; also: potency is read from the fitted curve at half-maximal effect); conditions: MTase-Glo luminescence, SAH detection, recombinant enzyme; measured here: COMT max response; stronger effect = lower value
[8] = target: Guanidinoacetate N-methyltransferase (Homo sapiens) (UniProt Q14353); test: as above; conditions: activity change, negative = inhibition: at 57.3 µM (top of the series) unless noted
[9] = target: Nicotinamide N-methyltransferase (Homo sapiens) (UniProt P40261); test: as above; conditions: MTase-Glo luminescence, SAH detection, recombinant enzyme; measured here: NNMT max response; stronger effect = lower value
[10] = target: Cytochrome P450 2C9 (Homo sapiens) (UniProt P11712); test: Cytochrome P450 family 2 subfamily C member 9 (CYP2C9) small molecule antagonists: luciferase biochemical (cell-free) qHTS assay (AID 1645842; active = well fitted curve in the direction sought with a large enough effect in the repeat runs; an effect the other way counts as inactive or inconclusive; also: % is scaled to controls: 0 for no effect and ±100 for the full control effect; nearly all actives have a fitted effect of over 55% in size)
Summary of the method: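 Luminescence, after 20 min with luciferin detection reagent, reflected CYP2C9 turnover during a 1 h NADPH-driven reaction at 37C. Enzyme-substrate mix contained 0.4% bovine serum albumin and was preincubated with compound 10 min at room temperature.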

[11] = Cytotoxicity counterscreen for inhibitors of SARS-CoV-2 cell entry (AID 1645845; calls by dose curve; also: % is scaled to controls: 0 for no effect and ±100 for the full control effect; nearly all actives have a fitted effect of over 50% in size)
Summary of the method: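 Expi293F/hACE2 cells seeded overnight; cpd pin-transferred in DMSO, 1 h preincubation, + media, 48 h 37 C 5% CO2; ATPLite 1step luminescence; normalized to cells and no cells.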

[12] = Primary qHTS to identify inhibitors of SARS-CoV-2 cell entry (AID 1645846; calls by dose curve; also: nearly all actives have a fitted effect of over 45% in size; also: potency is read from the fitted curve at half-maximal effect); conditions: activity change, negative = inhibition: at 57.1 µM (top of the series) unless noted
Summary of the method: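 HEK293 cells stably expressing human ACE2, pre-treated 1 h with compound, then infected with MLV particles pseudotyped with Wuhan-Hu-1 spike (C-terminal 19-aa truncation). Luciferase luminescence after 48 h at 37 °C, normalised to spike PP and bald PP.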

CRL-7250 = normal cell line; test: qHTS assay to identify novel small-molecules to repurpose for Merkel cell carcinoma treatment (AID 1296009); conditions: MCC and control cell lines, CellTiter-Glo viability, 72 h; series mostly up to 92 µM; also: nearly all actives have a fitted effect of over 60% in size
Summary of the method: as §2

Sequence of Cytochrome P450 2D6 (Homo sapiens) (P10635 whole entry, looked up): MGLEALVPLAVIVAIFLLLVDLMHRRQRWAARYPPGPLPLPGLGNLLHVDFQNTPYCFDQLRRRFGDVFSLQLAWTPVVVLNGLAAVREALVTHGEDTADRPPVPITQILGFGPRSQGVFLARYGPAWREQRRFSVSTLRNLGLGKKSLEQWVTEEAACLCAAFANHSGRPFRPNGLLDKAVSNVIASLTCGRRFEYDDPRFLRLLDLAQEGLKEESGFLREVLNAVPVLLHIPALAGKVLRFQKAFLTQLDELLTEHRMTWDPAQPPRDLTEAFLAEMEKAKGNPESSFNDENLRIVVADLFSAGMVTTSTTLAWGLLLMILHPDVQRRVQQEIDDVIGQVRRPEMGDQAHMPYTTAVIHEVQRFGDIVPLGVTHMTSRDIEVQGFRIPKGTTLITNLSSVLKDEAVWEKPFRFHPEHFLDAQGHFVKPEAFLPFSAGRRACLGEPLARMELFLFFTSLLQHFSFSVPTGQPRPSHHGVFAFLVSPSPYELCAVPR
Sequence of Calcium and integrin-binding protein 1 (Homo sapiens) (Q99828 whole entry, looked up): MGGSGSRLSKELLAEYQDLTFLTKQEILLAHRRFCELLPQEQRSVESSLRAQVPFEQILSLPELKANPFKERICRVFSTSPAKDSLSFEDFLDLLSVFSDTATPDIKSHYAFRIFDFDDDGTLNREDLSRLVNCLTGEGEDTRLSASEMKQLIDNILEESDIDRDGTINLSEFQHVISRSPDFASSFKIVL
Sequence of Nicotinamide N-methyltransferase (Homo sapiens) (P40261 whole entry, looked up): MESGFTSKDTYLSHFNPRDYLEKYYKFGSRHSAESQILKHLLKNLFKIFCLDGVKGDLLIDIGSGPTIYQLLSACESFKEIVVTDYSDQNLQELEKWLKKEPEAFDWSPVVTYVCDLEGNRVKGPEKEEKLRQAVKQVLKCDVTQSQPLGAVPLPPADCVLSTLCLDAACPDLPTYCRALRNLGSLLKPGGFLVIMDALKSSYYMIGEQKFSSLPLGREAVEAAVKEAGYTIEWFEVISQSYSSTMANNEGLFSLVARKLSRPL
Sequence of Catechol O-methyltransferase (Homo sapiens) (P21964 whole entry, looked up): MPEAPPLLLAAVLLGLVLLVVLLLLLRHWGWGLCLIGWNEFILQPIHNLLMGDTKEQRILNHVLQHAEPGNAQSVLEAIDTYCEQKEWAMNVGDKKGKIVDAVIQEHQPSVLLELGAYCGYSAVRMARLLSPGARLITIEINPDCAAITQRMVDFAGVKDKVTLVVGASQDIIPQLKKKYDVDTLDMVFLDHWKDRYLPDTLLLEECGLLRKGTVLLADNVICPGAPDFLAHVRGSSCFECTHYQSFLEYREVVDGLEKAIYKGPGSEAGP
Sequence of Cytochrome P450 2C9 (Homo sapiens) (P11712 whole entry, looked up): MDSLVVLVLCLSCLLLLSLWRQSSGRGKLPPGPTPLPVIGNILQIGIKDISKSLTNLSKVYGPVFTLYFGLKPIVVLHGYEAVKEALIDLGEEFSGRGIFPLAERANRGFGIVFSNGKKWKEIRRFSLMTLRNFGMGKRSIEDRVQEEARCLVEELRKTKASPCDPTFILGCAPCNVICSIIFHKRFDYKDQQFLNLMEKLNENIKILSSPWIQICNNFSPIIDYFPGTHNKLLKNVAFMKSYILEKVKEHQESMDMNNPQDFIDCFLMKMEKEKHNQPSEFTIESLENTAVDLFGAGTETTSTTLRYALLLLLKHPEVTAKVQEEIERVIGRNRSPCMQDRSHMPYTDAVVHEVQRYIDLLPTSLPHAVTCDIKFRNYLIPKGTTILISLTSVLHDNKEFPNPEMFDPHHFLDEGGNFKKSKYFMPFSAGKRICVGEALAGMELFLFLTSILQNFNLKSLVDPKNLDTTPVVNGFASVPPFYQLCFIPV

CCC1C2CC3C4N(C)c5ccccc5C45CC(C2C5O)N3C1O (stereo not given)
inactive: Potency [1] | Potency [2] | Potency [3] | max response (KB-3-1) 6.75% | Potency (CAOV3) | Potency (JEG-3) | Potency (SKOV3)

C=C1[C@@H](C)[C@H]2[C@H](Cc3ccccc3)NC(=O)[C@]23[C@H](OC(C)=O)/C=C/[C@](C)(O)C(=O)[C@@H](C)C/C=C/[C@H]3[C@@H]1O
inactive: Potency [2] | Potency [4] | Potency [3] | Potency (HeLa) | Potency (JEG-3)
active: Potency [1] 9200 nM | Potency (KB-3-1) 2590 nM

Cc1cccc(NC(=O)N[C@H]2CN(C)c3ccccc3C(c3ccccc3)=N2)c1
inactive: Potency [2] | Potency [4] | Potency [3] | outcome (HACAT) | Potency (CAOV3) | Potency (HeLa) | Potency (JEG-3) | Potency (SKOV3)

CC(C)(NC(=O)[C@@H](N)Cc1ccc(O)cc1)C(=O)N[C@@H](Cc1cc2ccccc2[nH]1)C(=O)N[C@@H](Cc1ccccc1)C(=O)O (H-Y[Aib][Ala(indol-2-yl)]F-OH)
inactive: outcome [5] inactive [at 9.29 µM] | activity change, negative = cytotoxicity [1] 5.29% [at 9.29 µM] | Potency [4] | redox activity (% of DA3003) [3] 9.88% [at 11.5 µM] | activity change, negative = cytotoxicity (CAOV3) 2.52% [at 11.6 µM] | activity change, negative = cytotoxicity (HeLa) 14.3% [at 11.6 µM] | activity change, negative = cytotoxicity (JEG-3) -21.6% [at 11.6 µM] | activity change, negative = cytotoxicity (SKOV3) -8.69% [at 11.6 µM]

C[C@H]1C/C=C/[C@H]2[C@@H]3O[C@]3(C)[C@@H](C)[C@H]3[C@H](Cc4ccccc4)NC(=O)[C@]32OC(=O)O/C=C/[C@@](C)(O)C1=O
active: Potency (KB-3-1) 563 nM | Potency (SKOV3) 2000 nM
inactive: Potency [4] | Potency [3]

CN(C)c1cc2c(cc1Sc1nc3c(N)nccc3n1CCNCC(C)(C)C)OCO2
-41.4%: activity [9]
-13.6%: activity [7]
active: Potency [1] 517 nM | Potency [6] 952 nM | Potency (CAOV3) 1120 nM | Potency (JEG-3) 11200 nM | Potency (SKOV3) 5620 nM
inactive: Potency [2] | Potency [4]
-4.13%: activity change, negative = inhibition [8]

C=C(C)[C@@H]1[C@H]2OC(=O)[C@H]1[C@]1(O)C[C@H]3O[C@]34C(=O)O[C@H]2[C@]14C
inactive: Potency [5] | Potency [1] | Potency [2] | Potency [4] | Potency [3] | outcome (KB-3-1) | Potency (CAOV3) | Potency (JEG-3) | Potency (SKOV3)

CCc1nn(C)c(C(=O)NCc2ccc(Oc3ccc(C)cc3)cc2)c1Cl
active: Potency [1] 25900 nM
inactive: Potency [2] | Potency [4] | Potency [3] | Potency (CAOV3) | Potency (JEG-3)

COC1CC(O[C@H]2CC[C@]3(C=O)C4CC[C@]5(C)[C@@H](C6=CC(=O)OC6)CC[C@]5(O)[C@@H]4CC[C@@H]3C2)OC(C)C1O[C@@H]1O[C@H](CO)[C@@H](O[C@@H]2O[C@H](CO)[C@@H](O)[C@H](O)[C@H]2O)[C@H](O)[C@H]1O (stereo not given in full)
inactive: Potency [2] | Potency [4]
active: Potency [1] 123 nM | Potency (SKOV3) 398 nM

N#Cc1cn([C@@H]2O[C@H](CO)[C@H](O)[C@@H]2O)c2ncnc(N)c12
-98.2%: activity [7]
inactive: Potency [6] | Potency [10] | Potency [3]
active: Potency [1] 20.6 nM | Potency [8] 38300 nM
-89.8%: activity [9]

COc1cc2c(c(OC)c1OC)-c1ccc(SC)c(=O)cc1[C@@H](NC(C)=O)CC2
active: Potency [1] 231 nM | Potency (KB-3-1) 5.8 nM
inactive: Potency [4]

Cc1c(N2C(=O)[C@@H]3[C@H](O)CCN3C2=O)ccc(C#N)c1Cl
inactive: Potency [1] | Potency [4] | Potency [6] | Potency [3] | outcome (HACAT) | Potency (CAOV3) | Potency (HeLa) | Potency (JEG-3)

Cc1sc2c(c1C)C(c1ccc(Cl)cc1)=N[C@@H](CC(N)=O)c1nnc(C)n1-2
-6.24%: activity change, negative = inhibition [12]
active: Potency (SKOV3) 891 nM
inactive: Potency [6] | Potency [11] | Potency [3] | Potency (JEG-3)

CC(=O)O[C@H]1CC[C@@]2(CI)C(=CC[C@@H]3[C@@H]2CC[C@]2(C)C(=O)CC[C@@H]32)C1
inactive: Potency [1] | Potency [2] | Potency [4] | Potency (CRL-7250) | outcome (HACAT) | Potency (CAOV3) | Potency (JEG-3) | Potency (SKOV3)

C[C@]12CC[C@H](O[C@@H]3O[C@H](CO)[C@@H](O)[C@H](O)[C@H]3O[C@@H]3O[C@H](CO)[C@@H](O)[C@H](O)[C@H]3O)CC1=CC[C@@H]1[C@@H]2CC[C@]2(C)[C@@H](C3=CC(=O)OC3)CC[C@]12O
inactive: Potency [2] | Potency [4] | Potency [3] | Potency (CAOV3) | Potency (JEG-3)

CC1=CC2OC3[C@H](O)C[C@@](C)([C@]34CO4)[C@@]2(CO)[C@H](O)C1=O (stereo not given in full)
inactive: Potency [2] | Potency [4] | Potency [3] | Potency (JEG-3)
active: Potency [1] 1460 nM

C[C@H]1CCC/C=C/C2C[C@H](O)C[C@H]2[C@H](O)/C=C/C(=O)O1 (stereo not given in full)
active: Potency [5] 146 nM | Potency [1] 184 nM | Potency [12] 1000 nM | Potency (CAOV3) 316 nM | Potency (HeLa) 355 nM | Potency (JEG-3) 891 nM
inactive: Potency [2] | Potency [4] | Potency [11] | Potency [3]
